# B1: unnamed (peptide)
# chain: KFIPSRPAPKPPSSA
# B2: unnamed (peptide)
# chain: LKRITSPPLPPRADS
# Biological target: SpBzz1-D2
# Experiment: SPOT peptide array binding signal intensity (averaged, normalized) (arbitrary units (background-subtracted, floor 0; scale differs between SH3 domains)); higher = stronger binding of the SH3 domain to the peptide
# Procedure: (§1)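 GST-tagged SH3 domains from S. cerevisiae (Sc), A. gossypii (Ag), C. albicans (Ca) and S. pombe (Sp) were incubated at 10 ug/ml overnight at 4 C on cellulose SPOT membranes carrying 292 synthetic 15-mer peptides mined from the S. cerevisiae proteome (cysteines replaced by serines). Binding was detected with anti-GST antibody, HRP secondary and chemiluminescence, quantified with Genespotter, and reported as normalized spot intensities averaged over biological replicates.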
row,Binder,SPOT peptide array binding signal intensity
1,B1,32.8
2,B2,1.75

# Biological target: SpCyk3
# Experiment: as above
# Procedure: as §1
row,Binder,SPOT peptide array binding signal intensity
1,B1,≤ 0
2,B2,3

# Biological target: SpHof1
# Experiment: as above
# Procedure: as §1
row,Binder,SPOT peptide array binding signal intensity
1,B1,9.75
2,B2,168

# Biological target: SpHof1-2
# Experiment: as above
# Procedure: as §1
row,Binder,SPOT peptide array binding signal intensity
1,B1,9.25
2,B2,17.2

# Biological target: SpHof1-3
# Experiment: as above
# Procedure: as §1
row,Binder,SPOT peptide array binding signal intensity
1,B1,144
2,B2,140

# Biological target: SpHse1
# Experiment: as above
# Procedure: as §1
row,Binder,SPOT peptide array binding signal intensity
1,B1,140
2,B2,47.5

# Biological target: SpLsb1
# Experiment: as above
# Procedure: as §1
row,Binder,SPOT peptide array binding signal intensity
1,B1,62
2,B2,1600

# Biological target: SpLsb4
# Experiment: as above
# Procedure: as §1
row,Binder,SPOT peptide array binding signal intensity
1,B1,865
2,B2,4790

# Biological target: SpMyo1
# Experiment: as above
# Procedure: as §1
row,Binder,SPOT peptide array binding signal intensity
1,B1,3260
2,B2,102

# Biological target: SpNbp2
# Experiment: as above
# Procedure: as §1
row,Binder,SPOT peptide array binding signal intensity
1,B1,1060
2,B2,≤ 0

# Biological target: SpPex13
# Experiment: as above
# Procedure: as §1
row,Binder,SPOT peptide array binding signal intensity
1,B1,90
2,B2,≤ 0

# Biological target: SpRvs167
# Experiment: as above
# Procedure: as §1
row,Binder,SPOT peptide array binding signal intensity
1,B1,319
2,B2,3150

# Biological target: SpSla1-D1-D2
# Experiment: as above
# Procedure: as §1
row,Binder,SPOT peptide array binding signal intensity
1,B1,≤ 0
2,B2,1

# Biological target: SpSla1-D3
# Experiment: as above
# Procedure: as §1
row,Binder,SPOT peptide array binding signal intensity
1,B1,≤ 0
2,B2,1.5

# Biological target: AgAbp1
# Experiment: as above
# Procedure: as §1
row,Binder,SPOT peptide array binding signal intensity
1,B2,20.5

# Biological target: AgBbc1
# Experiment: as above
# Procedure: as §1
row,Binder,SPOT peptide array binding signal intensity
1,B2,427

# Biological target: AgBem1-D1
# Experiment: as above
# Procedure: as §1
row,Binder,SPOT peptide array binding signal intensity
1,B2,59

# Biological target: AgBzz1-D1
# Experiment: as above
# Procedure: as §1
row,Binder,SPOT peptide array binding signal intensity
1,B2,87.5

# Biological target: AgBzz1-D2
# Experiment: as above
# Procedure: as §1
row,Binder,SPOT peptide array binding signal intensity
1,B2,82

# Biological target: AgCyk3
# Experiment: as above
# Procedure: as §1
row,Binder,SPOT peptide array binding signal intensity
1,B2,1

# Biological target: AgFus1
# Experiment: as above
# Procedure: as §1
row,Binder,SPOT peptide array binding signal intensity
1,B2,2

# Biological target: AgHof1
# Experiment: as above
# Procedure: as §1
row,Binder,SPOT peptide array binding signal intensity
1,B2,678

# Biological target: AgHse1
# Experiment: as above
# Procedure: as §1
row,Binder,SPOT peptide array binding signal intensity
1,B2,49

# Biological target: AgLsb1
# Experiment: as above
# Procedure: as §1
row,Binder,SPOT peptide array binding signal intensity
1,B2,1010

# Biological target: AgLsb4
# Experiment: as above
# Procedure: as §1
row,Binder,SPOT peptide array binding signal intensity
1,B2,5100

# Biological target: AgMyo5
# Experiment: as above
# Procedure: as §1
row,Binder,SPOT peptide array binding signal intensity
1,B2,3.25

# Biological target: AgNbp2
# Experiment: as above
# Procedure: as §1
row,Binder,SPOT peptide array binding signal intensity
1,B2,22

# Biological target: AgRvs167
# Experiment: as above
# Procedure: as §1
row,Binder,SPOT peptide array binding signal intensity
1,B2,1890

# Biological target: AgSho1
# Experiment: as above
# Procedure: as §1
row,Binder,SPOT peptide array binding signal intensity
1,B2,4

# Biological target: AgSla1-D1-D2
# Experiment: as above
# Procedure: as §1
row,Binder,SPOT peptide array binding signal intensity
1,B2,≤ 0

# Biological target: AgSla1-D3
# Experiment: as above
# Procedure: as §1
row,Binder,SPOT peptide array binding signal intensity
1,B2,4.75

# Biological target: CaAbp1-D1
# Experiment: as above
# Procedure: as §1
row,Binder,SPOT peptide array binding signal intensity
1,B2,134

# Biological target: CaAbp1-D2
# Experiment: as above
# Procedure: as §1
row,Binder,SPOT peptide array binding signal intensity
1,B2,96

# Biological target: CaBbc1
# Experiment: as above
# Procedure: as §1
row,Binder,SPOT peptide array binding signal intensity
1,B2,1010

# Biological target: CaBem1-D1
# Experiment: as above
# Procedure: as §1
row,Binder,SPOT peptide array binding signal intensity
1,B2,24.5

# Biological target: CaBzz1-D1
# Experiment: as above
# Procedure: as §1
row,Binder,SPOT peptide array binding signal intensity
1,B2,1940

# Biological target: CaBzz1-D2
# Experiment: as above
# Procedure: as §1
row,Binder,SPOT peptide array binding signal intensity
1,B2,423

# Biological target: CaCyk3
# Experiment: as above
# Procedure: as §1
row,Binder,SPOT peptide array binding signal intensity
1,B2,25.5

# Biological target: CaFus1
# Experiment: as above
# Procedure: as §1
row,Binder,SPOT peptide array binding signal intensity
1,B2,99.5

# Biological target: CaHof1
# Experiment: as above
# Procedure: as §1
row,Binder,SPOT peptide array binding signal intensity
1,B2,4.25

# Biological target: CaHse1
# Experiment: as above
# Procedure: as §1
row,Binder,SPOT peptide array binding signal intensity
1,B2,124

# Biological target: CaLsb1
# Experiment: as above
# Procedure: as §1
row,Binder,SPOT peptide array binding signal intensity
1,B2,1.5

# Biological target: CaLsb4
# Experiment: as above
# Procedure: as §1
row,Binder,SPOT peptide array binding signal intensity
1,B2,6040

# Biological target: CaMyo5
# Experiment: as above
# Procedure: as §1
row,Binder,SPOT peptide array binding signal intensity
1,B2,2.5

# Biological target: CaNbp2
# Experiment: as above
# Procedure: as §1
row,Binder,SPOT peptide array binding signal intensity
1,B2,47

# Biological target: CaRvs167
# Experiment: as above
# Procedure: as §1
row,Binder,SPOT peptide array binding signal intensity
1,B2,2070

# Biological target: CaRvs167-3
# Experiment: as above
# Procedure: as §1
row,Binder,SPOT peptide array binding signal intensity
1,B2,9.5

# Biological target: CaSho1
# Experiment: as above
# Procedure: as §1
row,Binder,SPOT peptide array binding signal intensity
1,B2,9.5

# Biological target: CaSla1-D1-D2
# Experiment: as above
# Procedure: as §1
row,Binder,SPOT peptide array binding signal intensity
1,B2,244

# Biological target: CaSla1-D3
# Experiment: as above
# Procedure: as §1
row,Binder,SPOT peptide array binding signal intensity
1,B2,2

# Biological target: ScAbp1
# Experiment: as above
# Procedure: as §1
row,Binder,SPOT peptide array binding signal intensity
1,B2,16.5

# Biological target: ScBbc1
# Experiment: as above
# Procedure: as §1
row,Binder,SPOT peptide array binding signal intensity
1,B2,35.2

# Biological target: ScBem1-D1
# Experiment: as above
# Procedure: as §1
row,Binder,SPOT peptide array binding signal intensity
1,B2,10

# Biological target: ScBzz1-D1
# Experiment: as above
# Procedure: as §1
row,Binder,SPOT peptide array binding signal intensity
1,B2,56

# Biological target: ScBzz1-D2
# Experiment: as above
# Procedure: as §1
row,Binder,SPOT peptide array binding signal intensity
1,B2,18

# Biological target: ScCyk3
# Experiment: as above
# Procedure: as §1
row,Binder,SPOT peptide array binding signal intensity
1,B2,2

# Biological target: ScFus1
# Experiment: as above
# Procedure: as §1
row,Binder,SPOT peptide array binding signal intensity
1,B2,1

# Biological target: ScHof1
# Experiment: as above
# Procedure: as §1
row,Binder,SPOT peptide array binding signal intensity
1,B2,234

# Biological target: ScHse1
# Experiment: as above
# Procedure: as §1
row,Binder,SPOT peptide array binding signal intensity
1,B2,91.5

# Biological target: ScLsb1
# Experiment: as above
# Procedure: as §1
row,Binder,SPOT peptide array binding signal intensity
1,B2,661

# Biological target: ScLsb2
# Experiment: as above
# Procedure: as §1
row,Binder,SPOT peptide array binding signal intensity
1,B2,1120

# Biological target: ScLsb3
# Experiment: as above
# Procedure: as §1
row,Binder,SPOT peptide array binding signal intensity
1,B2,7910

# Biological target: ScLsb4
# Experiment: as above
# Procedure: as §1
row,Binder,SPOT peptide array binding signal intensity
1,B2,5640

# Biological target: ScMyo3
# Experiment: as above
# Procedure: as §1
row,Binder,SPOT peptide array binding signal intensity
1,B2,24

# Biological target: ScMyo5
# Experiment: as above
# Procedure: as §1
row,Binder,SPOT peptide array binding signal intensity
1,B2,≤ 0

# Biological target: ScNbp2
# Experiment: as above
# Procedure: as §1
row,Binder,SPOT peptide array binding signal intensity
1,B2,77.5

# Biological target: ScPex13
# Experiment: as above
# Procedure: as §1
row,Binder,SPOT peptide array binding signal intensity
1,B2,2230

# Biological target: ScRvs167
# Experiment: as above
# Procedure: as §1
row,Binder,SPOT peptide array binding signal intensity
1,B2,3220

# Biological target: ScSho1
# Experiment: as above
# Procedure: as §1
row,Binder,SPOT peptide array binding signal intensity
1,B2,270

# Biological target: ScSla1-D1-D2
# Experiment: as above
# Procedure: as §1
row,Binder,SPOT peptide array binding signal intensity
1,B2,492

# Biological target: ScSla1-D3
# Experiment: as above
# Procedure: as §1
row,Binder,SPOT peptide array binding signal intensity
1,B2,36.2

# Biological target: SpAbp1-D1
# Experiment: as above
# Procedure: as §1
row,Binder,SPOT peptide array binding signal intensity
1,B2,118

# Biological target: SpBbc1
# Experiment: as above
# Procedure: as §1
row,Binder,SPOT peptide array binding signal intensity
1,B2,3

# Biological target: SpBzz1-D1
# Experiment: as above
# Procedure: as §1
row,Binder,SPOT peptide array binding signal intensity
1,B2,1080

# Source: the supplement of paper PMC4466140
